ChEMBL document CHEMBL1157539, “Thousands of chemical starting points for antimalarial lead identification” (Nature, 2010)

Columns and labels:
Format in all cases: functional
Plasmodium falciparum [1] = test: GSK_TCMDC: Inhibition of Plasmodium falciparum 3D7 in whole red blood cells, using parasite LDH activity as an index of growth. Test compounds present at 2uM
Plasmodium falciparum [2] = test: GSK_TCMDC: Inhibition of Plasmodium falciparum Dd2 in whole red blood cells, using parasite LDH activity as an index of growth. Test compounds present at 2uM
HepG2 = test: GSK_TCMDC: Percent inhibition of human HepG2 cell line. Test compounds present at 10uM.

SMILES	Inhibition (Plasmodium falciparum [1]) [%]	Inhibition (Plasmodium falciparum [2]) [%]	Inhibition (HepG2) [%]
CCc1sc(CN(CCCNc2cc(=O)c3ccccc3[nH]2)Cc2sc(CC)c(Br)c2-c2ccsc2)c(-c2ccsc2)c1Br.Cl	99	98	10
CC(C)c1sc(N2CCN(C)CC2)nc1C(=O)NCCc1ccc(Br)cc1.O=C(O)C(F)(F)F	89	60	0
NC1CCN(Cc2ccc(-c3ccc(-c4nc5ccccc5[nH]4)cc3)cc2)C1.O=C(O)C(F)(F)F (centres undefined)	100	100	34
COc1ccc(Cn2c(Nc3cccc(C(F)(F)F)c3)nc3cc(C(=O)NCCN4CCCC4)ccc32)cc1Cl	97	54	11
O=C(Cc1cccc(O)c1)NCC(Cc1ccc(O)cc1)c1ccccc1 (centres undefined)	91	97	0
COC1CCC(C(=O)Nc2ccc(-c3cccc(-c4nc5cc(C(F)(F)F)ccc5[nH]4)c3)cc2)CC1 (centres undefined)	85	48	69
CC(C)N1CCN(CCCCNc2c3ccccc3nc3ccccc23)CC1.Cl	100	0	38
Cc1cc(-c2ccc(CN3Cc4ccccc4C3)cc2)ccc1S(=O)(=O)NCCN1CCCC1.O=C(O)C(F)(F)F	94	10	49
O=C(Nc1cccc(C(F)(F)F)c1)c1cccc(S(=O)(=O)NC2CCCN(CC3CCCCC3)C2)c1.O=C(O)C(F)(F)F (centres undefined)	97	15	18
Cc1cccc(OCC(=O)Nc2cccc(NC(=O)COc3cccc(C)c3)n2)c1	98	30	0
CC1CCN(Cc2ccc(NC(=O)c3cc4ccc5cccnc5c4[nH]3)cc2)CC1	100	93	10
O=c1c(NCCCN(Cc2ccc(F)cc2)c2ccccn2)c(NCc2cccnc2)c1=O	100	92	0
COc1ccccc1C1CCN(C2CCC(NC(=O)c3ccc4[nH]c(-c5ccc(C)cc5)nc4c3)CC2)CC1 (centres undefined)	100	100	100
CC1CNC(c2ccc(NC(=O)c3ccc(C(=O)Nc4ccc(C5=NC(C)CN5)cc4)cc3)cc2)=N1.CS(=O)(=O)O (centres undefined)	99	100	15
Clc1ccc2c(NN=Cc3ccco3)ccnc2c1	100	96	3
CC(C)[C@H](NC(=O)c1c(CN2CCC(N3CCCCC3)CC2)c(-c2ccccc2)nc2cc(O)ccc12)c1ccccc1	100	73	10
CS(=O)(=O)CCNCc1cc(-c2cc3ncnc(Nc4ccc(OCc5cccc(F)c5)c(Cl)c4)c3s2)cs1	99	48	8
C#CC(C)(CO)N1CCCC1 (centres undefined)	95	1	10
CCNc1cc(C)nc(Nc2ccc(NC(=O)c3ccccc3)cc2)n1	100	63	41
CN(C)c1ccc(-c2ccc(C(=O)NC3CCN(Cc4ccc5c(c4)OCCO5)CC3)s2)cc1.O=C(O)C(F)(F)F	100	73	36
c1cncc(Oc2ccc(Nc3ccnc4cc(-c5cccc(CN6CCOCC6)c5)ccc34)cc2)c1	100	100	14
Cc1nc2ccc3ccc(CNc4ccc(C(=O)CC(CCC(=O)O)C(=O)O)cc4)cc3c2c(=O)[nH]1.[Cl-].[Na+] (centres undefined)	95	96	51
CN(C)C(=O)c1cc(CNCc2ccccc2)ccc1-c1cccc(CNCc2ccc(-c3ccccc3)cc2)c1.O=C(O)C(F)(F)F	90	12	27
CSc1cccc(Nc2nc3ccc(S(=O)(=O)NC(C)C(C)C)cc3n2[C@H](C)C(C)(C)C)c1 (some centres undefined)	97	98	0
Cl.Ic1cc(Nc2ncnc3ccsc23)ccc1OCc1ccccc1	100	81	22
CC1Cc2ccccc2N1S(=O)(=O)c1cc(OCC(F)(F)F)ccc1OCC(F)(F)F (centres undefined)	96	95	10
O=C(Nc1ccc(Cl)c(Cl)c1)N(Cc1ccccc1Br)C1CCNCC1	96	8	13
COCCN1CCC(N(CC2(O)CCN(c3ccc(C(F)(F)F)cc3)CC2)C(=O)Cn2c(SCc3cccc(F)c3F)cc(=O)c3ccccc32)CC1	94	75	29
